Inconclusive results are not listed. Activity calls are given as the source filed them. Unless noted, calls follow the shape of the dose curve; as a rule, active = well fitted curve in the direction sought with a large enough effect; inconclusive = small, poorly fitted or top-dose-only effect, or another doubt; inactive = no such curve, though single readings can be large; an effect the other way counts as inactive or inconclusive.
What was measured:
[1] = target: Cytochrome P450 1A2 (Homo sapiens) (UniProt P05177); test: p450-cyp1a2 (AID 410; calls by dose curve; also: potency is read from the fitted curve at half-maximal effect)
Summary of the method: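 Inhibition was calculated relative to 57 uM furafylline (full inhibition). The reaction used human CYP1A2 at 20nM with Luciferin-ME at its Km, 100uM, driven by an NADPH-regenerating system for 60 min at room temperature.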

[2] = target: Glucocorticoid receptor (Homo sapiens) (UniProt P04150); test: GR-GFP Redistribution (AID 450;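 active = compounds whose dose series gives a full or clear partial fitted curve of increased nuclear translocation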; also: potency is read from the fitted curve at half-maximal effect); settings: U2OS GR-GFP nuclear translocation, laser cytometry, 2 h
[3] = target: Glucocorticoid receptor (Homo sapiens) (UniProt P04150); test: GR-EFC Redistribution (AID 451; calls by dose curve; also: potency is read from the fitted curve at half-maximal effect); settings: CHO-K1 GR-EFC translocation, beta-gal luminescence, 2 h
Summary of the method: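 Translocation of GR-ED fusion to nuclear EA restores b-gal, read by luminescence after 1 h room-temperature detection. Engineered CHO-K1 biosensor cells, 1,000/well, exposed 2 h at 37 C to titrations up to 46 uM final.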

[4] = target: Cytochrome P450 3A4 (Homo sapiens) (UniProt P08684); test: qHTS Assay for Activators of Cytochrome P450 3A4 (AID 885); also: nearly all actives have a fitted effect of over 65% in size
Summary of the method: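 20nM CYP3A4 + 25uM Luciferin-PPXE (=KM), 200mM KPO4; cpd 10 min RT; NADPH regen, 60 min RT; stop w/ detection buffer, 20 min; luminescence. Normalized to 57 uM ketoconazole.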

[5] = target: Cytochrome P450 2C19 (Homo sapiens) (UniProt P33261); test: qHTS Assay for Inhibitors and Substrates of Cytochrome P450 2C19 (AID 899); also: potency is read from the fitted curve at half-maximal effect; nearly all actives have a fitted effect of over 60% in size
Summary of the method: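 Reactions contain 5nM enzyme, 10uM Luciferin-H EGE (KM) and 50mM KPO4; compound preincubates 10 min at 37C, NADPH regeneration starts turnover for 60 min. Luminescence after detection reagent gives activity.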

[6] = target: DNA dC->dU-editing enzyme APOBEC-3G (Homo sapiens) (UniProt Q9HC16); test: qHTS for inhibitors of Vif-A3G interactions: Validation (AID 588379); also: 0% is about no effect
Summary of the method: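 HeLa cells stably expressing Vif and A3G-eYFP, 700 cells/well, incubated overnight at 37 deg C, then exposed to compound overnight at 37 deg C. Inhibition of Vif-mediated degradation read as increased yellow fluorescence (Ex 488/Em 500-530) by laser-scanning cytometry.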

[7] = Primary qHTS for small molecule stabilizers of the endoplasmic reticulum resident proteome: Secreted ER Calcium Modulated Protein (SERCaMP) assay (AID 1508630); also: % is scaled to controls: 0 for no effect and ±100 for the full control effect
Summary of the method: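 GLuc-SERCaMP-expressing SH-SY5Y cells, pretreated 16 h with compound, are challenged with thapsigargin to empty ER calcium stores; after 4 h, coelenterazine is added directly to the medium and luminescence is imaged.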

[8] = NFAT Signaling Pathway (AID 444; active = well fitted curve in either direction with a large enough effect, not every such curve was filed as active;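 also: carbachol stimulus at about its EC50 of 1 µM final; % is scaled to controls: 0 for no effect and ±100 for the full control effect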); settings: Jurkat NFAT-bla M1, carbachol, beta-lactamase ratio, 5 h; at 38 µM (top of the series)
Summary of the method: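 Read-out: CCF4 FRET ratio (460 nm/530 nm) after 1 h RT dye loading, used for %activity and AC50 from titration series. Cells: Jurkat NFAT-β-lactamase/M1 line, treated with compound plus 1 uM carbachol for 5 h, 37 °C.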

[9] = Stat Signaling Pathway (AID 446; active = well fitted curve in either direction with a large enough effect, not every such curve was filed as active;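 also: ME-180 cervical cancer cells given 40 pM IL-6 alongside compound; SIE-controlled beta-lactamase reporter measured as 460/530 nm FRET emission ratio; % is scaled to controls: 0 for no effect and ±100 for the full control effect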); settings: ME-180 SIE beta-lactamase reporter, IL-6 stimulated, 5 h; at 38 µM (top of the series)
Summary of the method: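 ME-180 SIE-bla cells; overnight plating; cpd + IL-6 40 pM, 5 h, 37 C; LiveBLAzer 2.5 h RT; 460/530 nm emission ratio. Normalized to 300 pM IL-6 and 125 nM JAK inhibitor controls.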

[10] = target: Mitogen-activated protein kinase 10 (Mus musculus) (UniProt Q61831); test: JNK3 AlphaScreen Assay (AID 530; active = well fitted curve in either direction with a large enough effect, not every such curve was filed as active;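 also: kinase came from lysate of stimulated human HepG2 cells; signal reports phosphorylation of biotinylated GST-cJun 1-79 at Ser73 with 10 µM ATP; % is scaled to controls: 0 for no effect and ±100 for the full control effect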)
Summary of the method: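 Room-temperature AlphaScreen kinase assay; pre-activated HepG2 lysate as JNK3 source, biotin-GST-cJun(1-79) substrate, 10 uM ATP, compound 15 min preincubation.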

[11] = target: 3',5'-cyclic-AMP phosphodiesterase 4B (Homo sapiens) (UniProt Q07343); test: qHTS Assay for Inhibitors of PDE-IV (AID 607; active = well fitted activation curve with a large enough effect in the main read-out, with a control signal flat, not every such curve was filed as active; also: % of control where 0% means no effect)
Summary of the method: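 ACTOne HEK293 cells carry a modified cAMP-gated CNG channel and express endogenous PDE4; plated 1000 cells/well, compounds up to 22.9 uM final. Membrane-potential dye fluorescence (ex 535/em 590) was read; parental cells received 10 uM forskolin + 100 uM RO 20-1724.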

[12] = target: Cytochrome P450 3A4 (Homo sapiens) (UniProt P08684); test: qHTS Assay for Inhibitors and Substrates of Cytochrome P450 3A4 (AID 884); also: potency is read from the fitted curve at half-maximal effect; nearly all actives have a fitted effect of over 50% in size
Summary of the method: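 20 nM human CYP3A4 with 25 uM Luciferin-PPXE (at KM) in 200 mM KPO4, preincubated 10 min with compound; NADPH regeneration started a 60 min RT reaction. Luciferin detected by luminescence, normalized to 57 uM ketoconazole as full inhibition.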

[13] = Counterscreen qHTS for small molecule stabilizers of the endoplasmic reticulum resident proteome: GLuc-NoTag assay (AID 1508627);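 also: SH-SY5Y cells given compound then 100 nM thapsigargin to empty ER calcium; 0% = thapsigargin alone and -100% = DMSO vehicle control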
Summary of the method: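 Luminescence of Gaussia luciferase secreted into the medium (coelenterazine, 0.07x final, unlysed cells) was the read-out. Human SH-SY5Y neuroblastoma cells constitutively secreting untagged GLuc received compound for 19 h, then 100 nM thapsigargin for 4 h.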

[14] = Confirmatory qHTS for small molecule stabilizers of the endoplasmic reticulum resident proteome: Secreted ER Calcium Modulated Protein (SERCaMP) assay (AID 1508628); also: potency is read from the fitted curve at half-maximal effect; nearly all actives have a fitted effect of over 40% in size
Summary of the method: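 We seeded SH-SY5Y-GLuc-SERCaMP cells, added compounds (three concentrations in the primary run, eleven up to 76.6 uM in confirmation), incubated 16 h, depleted ER calcium with thapsigargin, and read luciferase 4 h later.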

[15] = qHTS Assay for Lipid Storage Modulators (AID 1519; calls by dose curve); settings: Drosophila S3 cells, BODIPY lipid droplet/cell ratio, laser cytometry, cells loaded with oleic acid
Summary of the method: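 Cells seeded at 5,000 per well were treated with compounds over a concentration series and loaded with oleic acid (400 uM, as added). Lipid droplet fluorescence (488 nm excitation, 500-530 nm channel) was read by laser-scanning cytometry and normalized to 20 uM Triacsin C.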

Chain of Cytochrome P450 3A4 (Homo sapiens) (P08684 whole entry, looked up): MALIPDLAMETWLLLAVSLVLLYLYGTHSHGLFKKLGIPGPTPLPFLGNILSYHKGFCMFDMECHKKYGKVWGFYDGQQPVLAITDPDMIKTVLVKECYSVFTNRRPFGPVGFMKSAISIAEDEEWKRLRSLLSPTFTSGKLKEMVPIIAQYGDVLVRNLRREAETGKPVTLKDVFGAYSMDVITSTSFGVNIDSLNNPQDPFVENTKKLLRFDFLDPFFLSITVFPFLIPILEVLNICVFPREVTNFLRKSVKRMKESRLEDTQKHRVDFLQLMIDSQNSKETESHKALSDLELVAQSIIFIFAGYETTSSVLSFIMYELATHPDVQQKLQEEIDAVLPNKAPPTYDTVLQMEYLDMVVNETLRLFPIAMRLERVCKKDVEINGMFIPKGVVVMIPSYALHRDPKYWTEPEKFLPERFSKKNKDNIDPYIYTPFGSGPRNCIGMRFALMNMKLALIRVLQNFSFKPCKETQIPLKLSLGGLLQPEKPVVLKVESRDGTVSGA
Chain of DNA dC->dU-editing enzyme APOBEC-3G (Homo sapiens) (Q9HC16 whole entry, looked up): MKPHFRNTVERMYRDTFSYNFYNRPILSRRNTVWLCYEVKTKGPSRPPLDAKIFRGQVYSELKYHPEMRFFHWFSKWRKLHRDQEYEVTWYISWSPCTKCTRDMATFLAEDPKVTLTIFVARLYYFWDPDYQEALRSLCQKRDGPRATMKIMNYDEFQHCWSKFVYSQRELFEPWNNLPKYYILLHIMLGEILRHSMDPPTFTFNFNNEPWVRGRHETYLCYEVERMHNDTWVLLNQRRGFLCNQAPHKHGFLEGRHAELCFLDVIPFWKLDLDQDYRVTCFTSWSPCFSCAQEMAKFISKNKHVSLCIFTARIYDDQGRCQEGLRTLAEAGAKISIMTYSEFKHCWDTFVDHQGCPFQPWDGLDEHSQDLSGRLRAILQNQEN
Chain of Glucocorticoid receptor (Homo sapiens) (P04150 whole entry, looked up, the tested form may be a part): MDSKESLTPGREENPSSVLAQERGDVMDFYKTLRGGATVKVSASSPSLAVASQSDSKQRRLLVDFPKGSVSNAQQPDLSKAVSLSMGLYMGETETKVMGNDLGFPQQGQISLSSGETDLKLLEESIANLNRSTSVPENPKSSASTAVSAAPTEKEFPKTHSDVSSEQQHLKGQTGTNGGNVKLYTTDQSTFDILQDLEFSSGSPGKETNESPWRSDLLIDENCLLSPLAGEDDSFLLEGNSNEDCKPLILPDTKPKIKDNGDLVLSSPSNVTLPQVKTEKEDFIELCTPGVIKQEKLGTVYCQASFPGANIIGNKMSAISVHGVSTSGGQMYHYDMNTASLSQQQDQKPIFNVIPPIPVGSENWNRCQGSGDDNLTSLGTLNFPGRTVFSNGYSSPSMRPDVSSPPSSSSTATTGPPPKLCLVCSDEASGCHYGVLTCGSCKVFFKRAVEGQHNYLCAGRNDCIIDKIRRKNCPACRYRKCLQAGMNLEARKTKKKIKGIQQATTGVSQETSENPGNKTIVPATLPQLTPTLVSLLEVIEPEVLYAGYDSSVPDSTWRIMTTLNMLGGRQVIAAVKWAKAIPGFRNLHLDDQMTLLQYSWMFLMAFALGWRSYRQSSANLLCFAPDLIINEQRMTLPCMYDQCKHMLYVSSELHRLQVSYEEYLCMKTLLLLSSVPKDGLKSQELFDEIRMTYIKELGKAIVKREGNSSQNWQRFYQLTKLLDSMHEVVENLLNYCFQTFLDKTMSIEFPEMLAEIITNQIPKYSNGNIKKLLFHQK
Chain of Cytochrome P450 2C19 (Homo sapiens) (P33261 whole entry, looked up): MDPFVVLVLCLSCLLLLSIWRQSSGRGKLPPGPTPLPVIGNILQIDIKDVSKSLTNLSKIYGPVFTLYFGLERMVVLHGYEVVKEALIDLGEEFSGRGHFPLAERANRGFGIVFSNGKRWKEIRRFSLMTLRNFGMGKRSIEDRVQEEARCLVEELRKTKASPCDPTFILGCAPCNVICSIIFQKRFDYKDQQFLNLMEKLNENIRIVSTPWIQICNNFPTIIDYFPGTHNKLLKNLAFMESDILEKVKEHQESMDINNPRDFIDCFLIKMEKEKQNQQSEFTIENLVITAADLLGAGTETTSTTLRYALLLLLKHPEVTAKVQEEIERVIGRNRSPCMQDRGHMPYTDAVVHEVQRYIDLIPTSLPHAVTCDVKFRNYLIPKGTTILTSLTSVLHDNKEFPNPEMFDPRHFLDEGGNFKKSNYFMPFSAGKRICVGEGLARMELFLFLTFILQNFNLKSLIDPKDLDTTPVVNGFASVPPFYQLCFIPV
Chain of 3',5'-cyclic-AMP phosphodiesterase 4B (Homo sapiens) (Q07343 whole entry, looked up): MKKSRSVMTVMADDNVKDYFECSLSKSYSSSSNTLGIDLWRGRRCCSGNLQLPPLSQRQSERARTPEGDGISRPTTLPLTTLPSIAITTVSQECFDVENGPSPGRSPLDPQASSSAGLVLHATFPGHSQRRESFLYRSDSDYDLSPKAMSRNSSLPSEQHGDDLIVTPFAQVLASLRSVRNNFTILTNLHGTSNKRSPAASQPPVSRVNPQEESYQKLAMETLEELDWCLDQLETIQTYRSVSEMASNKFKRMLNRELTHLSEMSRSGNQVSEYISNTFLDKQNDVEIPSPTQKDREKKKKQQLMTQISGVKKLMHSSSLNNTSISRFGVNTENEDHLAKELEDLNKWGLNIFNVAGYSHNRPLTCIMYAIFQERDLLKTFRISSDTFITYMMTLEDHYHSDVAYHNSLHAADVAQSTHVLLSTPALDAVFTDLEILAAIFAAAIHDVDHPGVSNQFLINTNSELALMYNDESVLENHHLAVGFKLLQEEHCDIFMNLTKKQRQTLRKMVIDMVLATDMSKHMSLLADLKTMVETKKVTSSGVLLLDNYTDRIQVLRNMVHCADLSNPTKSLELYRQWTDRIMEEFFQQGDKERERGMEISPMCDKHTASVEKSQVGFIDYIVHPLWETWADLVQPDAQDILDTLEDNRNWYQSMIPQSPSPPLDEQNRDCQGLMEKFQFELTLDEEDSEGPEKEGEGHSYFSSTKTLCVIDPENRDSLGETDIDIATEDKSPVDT
Chain of Cytochrome P450 1A2 (Homo sapiens) (P05177 whole entry, looked up): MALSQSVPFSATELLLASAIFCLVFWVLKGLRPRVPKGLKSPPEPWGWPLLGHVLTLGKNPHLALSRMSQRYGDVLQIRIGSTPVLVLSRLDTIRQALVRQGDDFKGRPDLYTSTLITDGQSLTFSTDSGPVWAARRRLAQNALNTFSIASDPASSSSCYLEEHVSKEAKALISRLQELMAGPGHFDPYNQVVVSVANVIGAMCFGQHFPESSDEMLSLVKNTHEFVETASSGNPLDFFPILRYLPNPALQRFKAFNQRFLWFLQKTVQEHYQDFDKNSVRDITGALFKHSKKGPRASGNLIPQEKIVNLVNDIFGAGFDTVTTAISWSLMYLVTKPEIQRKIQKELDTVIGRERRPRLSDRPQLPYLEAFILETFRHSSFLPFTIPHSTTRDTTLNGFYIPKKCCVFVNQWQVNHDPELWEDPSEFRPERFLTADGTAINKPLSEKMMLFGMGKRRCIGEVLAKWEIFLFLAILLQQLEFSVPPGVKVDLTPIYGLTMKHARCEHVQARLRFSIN

CS(=O)(=O)Nc1ccc([N+](=O)[O-])cc1OC1CCCCC1
active: Potency [1] 3.98 µM | Potency [5] 0.0794 µM
inactive: Potency [2] > 46 µM | Potency [3] > 46 µM | Potency [4] | Potency [6] | Potency [7]

C/C(O)=C1\C(=O)[C@@H]2[C@H]3c4c[nH]c5cccc(c45)C[C@H]3C(C)(C)N2C1=O
inactive: Potency [7]

COc1ccc2[nH]c(I)c(CCNC(C)=O)c2c1
inactive: activity change, negative = inhibition [8] -1.64% | activity, negative = inhibition [9] 3.36% | Potency [2] > 46 µM | Potency [3] > 46 µM | Potency [10] | Potency [11] | Potency [6] | Potency [7]

CCOC(=O)NC[C@H](Cc1ccc(OCCc2nc(-c3ccccc3)oc2C)cc1)N/C(C)=C\C(=O)c1ccc(C(F)(F)F)cc1
active: Potency [12] 0.794 µM | Potency [14] 31.6 µM
inactive: Potency [4] | Potency [13]

CN(CCc1ccc(Cl)c(Cl)c1)CCN1CCCC1
15.8%: max response ([15]; measured here: lipid channel max response)
22.4%: max response ([15]; measured here: cell count channel max response)
inactive: Potency [2] > 46 µM | Potency [3] > 46 µM | Potency [10] | activity change, negative = inhibition ([15]; at 57.5 µM (top of the series)) -5.91% | Potency [6] | Potency [7]

Cc1ccc(S(=O)(=O)/C=C\C#N)cc1
active: Potency [5] 5.01 µM
inactive: Potency [2] > 46 µM | Potency [3] > 46 µM | Potency [4] | Potency [6] | Potency [7]
